This is a sample that favours compounds with a hit; in the whole collection about 6.7% have one here.
T cruzi growth-1 = T. cruzi intracellular proliferation inhibitors, primary screen, cell-based, beta-gal Tulahuen parasites, NIH3T3 host, luminescence. T. cruzi beta-gal in NIH3T3, GalScreen luminescence, 90 h. inhibition, % at 8.34 µM. 77,000 compounds, 5.9% hits. AID 624255, 2012;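 active means mean inhibition above about 93%, with at least 55% of replicates each passing it, limit read from the data, passing the limit was not always enough; inconclusive means only one of those two conditions holds; inactive means neither condition holds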
C diff HTS = C. difficile growth inhibitors, primary screen, HTS. growth activity, negative = inhibition, % at 16 µg/mL (by protocol). AID 1259249, 2017. Clostridium difficile clinical isolate growth, OD600, 24 h; stronger effect = lower value. 86,000 compounds, 0.25% hits;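 active means mean growth activity at or below -80% and every replicate also at or below -80%; inconclusive means mean at or below -80% but some replicate above -80%; inactive means mean growth activity above -80%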;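 further: 0% = DMSO wells and -100% = levofloxacin 16 µg/mL wells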
Pf Dd2 inh = P. falciparum Dd2 growth inhibitors, primary screen, SYBR Green fluorescence, single dose replicates | 72 h; stronger effect = lower value | activity change, % at 10 µM | 94,000 compounds, 2.3% hits | AID 1159554, 2015; in the data active means activity change below about -80%; inconclusive means no clear call, values can overlap the other calls
T cruzi growth-2 = T. cruzi intracellular proliferation inhibitors, confirmation, cell-based, NIH3T3 host, beta-gal parasite, luminescence, cherry-pick. AID 651739, 2012. 5,600 compounds, 72% hits. shares compounds with T cruzi growth-1. T. cruzi beta-gal in NIH3T3, GalScreen luminescence, 90 h. inhibition, % at 8.35 µM;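 active means mean replicate inhibition above about 95% and at least 55% of replicates individually reaching it, limit read from the data; inconclusive means only one of the two criteria is met; inactive means neither criterion is met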
T cruzi growth-3 = inhibitors of intracellular T. cruzi replication, confirmation, NIH3T3 host cells, beta-gal parasites, cherry-pick, set 2; T. cruzi beta-gal in NIH3T3, GalScreen luminescence, 90 h; shares compounds with T cruzi growth-1; inhibition, % at 2.09 µM; AID 651740, 2012; 5,600 compounds, 21% hits;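 active means mean inhibition above about 95%, with at least 55% of replicates also reaching it, limit read from the data; inconclusive means meets just one of the two conditions; inactive means meets neither condition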;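 further: plate controls were neutral control median for no effect and positive control median for full effect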
3T3 cytotox = cytotoxicity in mouse NIH/3T3 fibroblasts, confirmation, cytotoxicity control for T. cruzi proliferation inhibitor project, cell-based, cherry-pick, single point | shares compounds with T cruzi growth-1 | 5,600 compounds, 14% hits | NIH/3T3 viability, CellTiter-Glo ATP luminescence, 90 h | AID 651742, 2012 | cytotoxicity (signal decrease), % at 8.35 µM;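 active means mean signal decrease across replicates above about 35% based on untreated-well scatter, with enough replicates individually passing, limit read from the data; inconclusive means no rule stated though some were filed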;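 further: 0% = median of neutral control wells and 100% = median of positive control wells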
3T3 cytotox 2 = NIH/3T3 fibroblast cytotoxicity, confirmation, cytotoxicity control, cell-based, cherry-pick, single point, set 2; shares compounds with T cruzi growth-1; NIH/3T3 viability, CellTiter-Glo ATP luminescence, 90 h; inhibition, % at 24.9 µM; 5,600 compounds, 56% hits;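 active means mean loss of cell viability signal at or above a set limit, and enough replicates individually reaching it; inconclusive means meets only the mean limit or only the replicate share; inactive means meets neither condition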;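 further: 0% = median of neutral control wells and 100% = median of positive control wells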
* marks the source's active call; other numbers are inactive results; u = inconclusive; x = not tested or not shown.

SMILES	T cruzi growth-1	C diff HTS	Pf Dd2 inh	T cruzi growth-2	T cruzi growth-3	3T3 cytotox	3T3 cytotox 2
O=C(C[C@@H]1CC[C@@H]2[C@H](COC[C@H](O)CN2Cc2ccc(C(F)(F)F)cc2)O1)NCCc1ccccc1	x	8.9	-13.5	x	x	x	x
COc1ccc(NC(=O)N(C)C[C@@H]2Oc3ccc(NC(=O)Cn4cnnn4)cc3C(=O)N([C@@H](C)CO)C[C@@H]2C)cc1	-38.5	x	31.2	x	x	x	x
CC(C)CC#Cc1ccc2c(c1)O[C@H](CN(C)C(=O)NC(C)C)[C@@H](C)CN([C@@H](C)CO)S2(=O)=O	69.7	x	-32.5	x	x	x	x
C[C@H](CO)N1C[C@H](C)[C@H](CN(C)Cc2ccc(C(=O)O)cc2)OCCCC[C@H](C)Oc2ccc(NC(=O)Nc3ccccc3)cc2C1=O	30.5	-2.7	21.8	x	x	x	x
CCS(=O)(=O)N1CC(=O)N2[C@H](C1)[C@@H](c1ccc(C#CCC3CCCC3)cc1)[C@@H]2CO	x	-2.3	-5.0	x	x	x	x
CO[C@@H]1CN(C)C(=O)c2ccc(NC(=O)c3cccc(F)c3)cc2OC[C@@H](C)N(C)C[C@H]1C	2.6	x	-25.8	x	x	x	x
CCNC(=O)C[C@H]1C=C[C@@H](NC(=O)C2CCOCC2)[C@@H](CO)O1	x	3.7	-26.6	x	x	x	x
C[C@@H]1CCCCO[C@@H](CN(C)C(=O)Nc2ccc3c(c2)OCO3)[C@H](C)CN([C@H](C)CO)C(=O)c2cc(NC(=O)NC3CCCCC3)ccc2O1	u	2.2	-58.7	108.1*	31.2	-13.1	-1.5
CC(C)NC[C@H]1[C@@H](c2ccc(C3=CCCCC3)cc2)[C@@H](CO)N1C(=O)NC(C)C	u	50.7	-34.5	101.7*	56.3	38.8*	103.7*
COc1ccc(-c2ccc3c(c2)[C@@H]2[C@@H](CCN2C(=O)Cc2ccccn2)[C@@H](CO)N3C)cc1	u	-8.9	-56.2	107.1*	84.1	-30.0	-11.9
C[C@@H]1CN([C@H](C)CO)S(=O)(=O)c2ccc(C#Cc3cccc(F)c3)cc2O[C@@H]1CN(C)CC1CC1	x	5.5	-39.8	x	x	x	x
C[C@@H]1CN([C@H](C)CO)C(=O)c2cc(N(C)C)ccc2O[C@@H](C)CCCCO[C@H]1CN(C)C(=O)Nc1cccc2ccccc12	-49.8	-2.5	x	x	x	x	x
CC(C)NC(=O)Nc1ccc2c(c1)C(=O)N([C@@H](C)CO)C[C@@H](C)[C@H](CN(C)S(C)(=O)=O)OCCCC[C@@H](C)O2	-110.1	x	1.2	x	x	x	x
CO[C@H]1CN(C)C(=O)c2ccc(NC(=O)C3CC3)cc2OC[C@@H](C)N(Cc2cc(F)ccc2F)C[C@H]1C	40.3	x	-7.3	x	x	x	x
Cc1noc(C)c1NC(=O)N(C)C[C@H]1Oc2c(NS(C)(=O)=O)cccc2C(=O)N([C@@H](C)CO)C[C@H]1C	39.8	2.2	11.2	x	x	x	x
CN1C(=O)c2cc(NC(=O)C3CCCC3)ccc2OC[C@@H]2O[C@@H](CC(=O)O)CC[C@H]21	-19.7	-1.4	13.7	x	x	x	x
COc1ccccc1-c1cnc2c(c1)C(=O)N([C@H](C)CO)C[C@@H](C)[C@H](CN(C)Cc1cccnc1)O2	-6.2	-2.6	1.4	x	x	x	x
C[C@H]1CN([C@@H](C)CO)C(=O)c2cc(-c3cccnc3)cnc2O[C@@H]1CN(C)C(=O)Cc1cccnc1	39.5	-1.2	20.8	x	x	x	x
CCN1[C@@H]2Cn3c(ccc(/C=C/c4ccccc4)c3=O)[C@H]1[C@@H](C(=O)N1CCOCC1)[C@@H]2CO	26.0	5.1	-33.1	x	x	x	x
COc1cccc(NC(=O)N(C)C[C@@H]2Oc3ncc(C#Cc4ccccc4)cc3C(=O)N([C@@H](C)CO)C[C@H]2C)c1	117.7*	-6.2	-36.6	111.0*	102.7*	6.3	3.0
COc1cccc(CN2CCC3(CC2)CN(C(=O)Nc2ccc(F)cc2)[C@H](CO)c2c3c3ccc(OC)cc3n2C)c1	x	52.0	-34.6	x	x	x	x
CN1c2ccc(-c3cccc(F)c3)cc2[C@@H]2[C@@H](CCN2C(=O)Cc2cccnc2)[C@@H]1CO	73.1	1.6	8.0	x	x	x	x
CN1c2ccc(-c3cccc(C#N)c3)cc2[C@H]2[C@H](CCN2C(=O)CN2CCOCC2)[C@@H]1CO	57.4	-6.4	-65.1	x	x	x	x
CN(C)C(=O)c1cccc(-c2ccc3c(c2)[C@H]2[C@H](CCN2C(=O)C2CCOCC2)[C@H](CO)N3)c1	92.2	4.6	8.4	x	x	x	x
COC(=O)C[C@@H]1CC[C@H]2[C@@H](COc3ccc(NC(=O)c4ccc(OC)cc4)cc3C(=O)N2C)O1	18.9	-0.1	-0.8	x	x	x	x
SMILES	T cruzi growth-1	C diff HTS	Pf Dd2 inh	T cruzi growth-2	T cruzi growth-3	3T3 cytotox	3T3 cytotox 2
CCC(=O)N[C@@H]1C=C[C@@H](CC(=O)NCCN2CCCCC2)O[C@@H]1CO	14.5	-9.5	24.8	x	x	x	x
COc1ccc2c3c(n(C)c2c1)[C@H](CO)N(CC1CC1)CC31CN(C(=O)c2ccc(F)cc2)C1	x	x	40.2	x	x	x	x
COc1cccc(-c2cn(CC[C@H]3CC[C@@H](NC(=O)CC4CC4)[C@H](CO)O3)nn2)c1	20.6	-5.3	-5.8	x	x	x	x
CCCN1C[C@@H](C)[C@H](OC)CN(C)C(=O)c2cc(NC(=O)Nc3ccccc3F)ccc2OC[C@H]1C	77.2	x	-57.1	x	x	x	x
COc1cccc(C(=O)Nc2ccc3c(c2)C(=O)N(C)C[C@H](OC)[C@@H](C)CN[C@H](C)CO3)c1	-44.1	x	2.5	x	x	x	x
CC(C)C#Cc1ccc2c(c1)O[C@H](CN(C)Cc1cccnc1)[C@@H](C)CN([C@H](C)CO)S2(=O)=O	107.1*	2.4	-63.5	107.7*	103.7*	-20.6	101.8*
CN(C)C(=O)c1cccc(-c2ccc([C@H]3[C@H](CO)N4CCCCN(C(=O)C5CCCC5)C[C@@H]34)cc2)c1	u	-9.2	19.1	99.1*	93.6	-5.6	21.0
O=S(=O)(c1cccs1)N1CCCCN2[C@@H](CO)[C@H](c3ccc(Br)cc3)[C@@H]2C1	102.7*	30.5	-23.5	105.1*	31.9	-6.0	24.7
CO[C@H]1CN(C)C(=O)c2ccc(NC(=O)NC(C)C)cc2OC[C@@H](C)N(Cc2ccccn2)C[C@@H]1C	100.5*	x	-40.3	59.9	-41.7	15.4	6.7
COc1ccc(C#Cc2ccc([C@@H]3[C@@H](CO)N4CCCCN(C(=O)c5ccncc5)C[C@H]34)cc2)cc1	112.3*	-5.3	-22.2	106.9*	38.2	45.4*	103.1*
COc1ccc(-c2ccc([C@H]3[C@H]4CN(C(=O)c5ccc(F)cc5)CCCCN4[C@H]3CO)cc2)cc1	76.3	11.2	-7.2	x	x	x	x

Screens deposited in PubChem BioAssay by Broad Institute.
